# Compound activity: PubChem BioAssay, several laboratories
# Hits are enriched below; roughly 1.7% of the tested compounds scored in any of these assays.
# RecA intein inh: blocks M. tuberculosis RecA intein splicing; P9WHJ3; cell-free RecA intein splicing, fluorescence; inhibition, % (concentration not given with the values); 290,000 compounds, 0.75% hits; in the data active = inhibition above about 30%
# Target sequence (P9WHJ3 whole entry, looked up): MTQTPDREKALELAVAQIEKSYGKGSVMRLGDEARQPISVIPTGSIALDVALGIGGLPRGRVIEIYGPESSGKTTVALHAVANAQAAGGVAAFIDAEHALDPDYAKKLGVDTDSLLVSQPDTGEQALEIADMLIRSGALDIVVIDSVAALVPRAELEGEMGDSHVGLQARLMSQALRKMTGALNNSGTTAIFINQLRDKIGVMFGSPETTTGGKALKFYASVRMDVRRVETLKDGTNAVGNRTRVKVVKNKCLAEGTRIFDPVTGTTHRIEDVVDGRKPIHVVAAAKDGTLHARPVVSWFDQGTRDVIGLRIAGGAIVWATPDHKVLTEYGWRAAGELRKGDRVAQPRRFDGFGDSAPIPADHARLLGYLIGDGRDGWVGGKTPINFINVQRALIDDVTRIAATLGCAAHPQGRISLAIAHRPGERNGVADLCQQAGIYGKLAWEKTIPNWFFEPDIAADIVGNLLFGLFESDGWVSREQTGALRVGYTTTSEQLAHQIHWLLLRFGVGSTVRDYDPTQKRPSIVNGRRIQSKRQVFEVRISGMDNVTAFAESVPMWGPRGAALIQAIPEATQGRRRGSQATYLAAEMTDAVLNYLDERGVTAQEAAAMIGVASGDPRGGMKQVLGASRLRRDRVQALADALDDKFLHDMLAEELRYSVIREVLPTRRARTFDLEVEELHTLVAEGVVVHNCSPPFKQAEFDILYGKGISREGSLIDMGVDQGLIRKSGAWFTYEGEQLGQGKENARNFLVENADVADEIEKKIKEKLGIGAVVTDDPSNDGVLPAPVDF
# SSB-PriA inh: K. pneumoniae PriA-SSBct interaction inhibition | AID 1272365 | inhibition, % at 33 µM | 430,000 compounds, 0.6% hits | AlphaScreen SSBct-PriA binding, biotinylated peptide; in the data active = inhibition mostly above about 37%, no sharp cut-off; inactive = mostly below about 20%
# 3CLpro inhibitor: SARS-CoV 3CLpro protease inhibition; P0C6X7; recombinant SARS-CoV 3CLpro, quenched FRET peptide cleavage; inhibition, % at 6 µM; 290,000 compounds, 0.14% hits; in the data active = inhibition above about 12%
# VHR inh abs: DUSP3 (human) phosphatase inhibition. P51452. recombinant VHR phosphatase, pNPP absorbance. inhibition, % at 13.3 µM. 290,000 compounds, 0.52% hits. AID 1654; in the data active = inhibition above about 50%
# CCHF vOTU inh: blocks the CCHF virus ovarian tumor domain protease. CCHFV vOTU protease, Pep-AMC fluorescence. inhibition, % at 11.5 µM. 370,000 compounds, 0.55% hits; in the data active = inhibition above about 30%
# A number is an active result; – = inactive; · = no result shown.
SMILES,RecA intein inh,SSB-PriA inh,3CLpro inhibitor,VHR inh abs,CCHF vOTU inh
CCN1C(=O)CC(N2CCN(c3ccc(Cl)cc3)CC2)C1=O (centres undefined),–,–,–,–,–
CCOc1ccc(CCNC(=O)c2ccc(C)c(S(=O)(=O)N3CCOCC3)c2)cc1OCC,·,–,·,·,–
COc1cccc(CNC(=O)C2CCC(CNS(=O)(=O)c3cccc4cccnc34)CC2)c1 (centres undefined),–,–,–,55.5,–
CCc1cccc(CC)c1NC(=O)/C=C/c1ccc(OC)cc1OC,·,–,·,·,·
Nc1nc(-c2csc(N)n2)cs1,·,46,·,·,·
CC1(C)CC(=O)C2=C(C1)Nc1[nH]n(-c3ccccc3)c(=O)c1C2c1ccc2c(c1)OCO2 (centres undefined),69,–,–,–,–
CCCC(CCC)c1nnc(NC(=O)c2ccco2)s1,–,–,–,60,–
Cc1ccc(NC(=O)C2C3C=CC4(O3)C2C(=O)N(CCCN2CCCC2)C4C(=O)NC2CCCCC2)cc1Cl (centres undefined),·,–,–,53,–
Cc1nc(C)c(C(=O)Nc2nc3c(s2)C(=O)NCCC3)s1,·,–,·,·,·
O=C(Nc1ccc2c(c1)OCO2)c1cccc(NS(=O)(=O)c2ccc(Cl)cc2)c1,·,–,·,·,·
O=[N+]([O-])c1cccc(OCc2cn3cccnc3n2)c1,–,–,–,53,–
O=C(OCC(=O)N1CCCc2ccccc21)c1ccc(Br)o1,–,–,–,–,–
O=C(COc1ccc(Cl)cc1)Nc1ccccc1Cl,–,–,–,54,–
CCCCCCCCCCCCc1ccc(O)c2ncccc12,·,–,·,·,·
CSc1nc2sc3c(c2c(=O)n1C)CCC3,–,–,–,–,–
COc1ccc(NC(=O)Cc2cc(=O)[nH]c(SCc3ccc(F)cc3)n2)cc1Cl,·,–,·,·,·
Cc1ccc(C)c2c1cc(C)c1nnc(SCC(=O)N3CCCc4ccccc43)n12,–,–,–,60,–
CCCN1CCCc2cc(CCNS(=O)(=O)c3ccc(Cl)cc3)ccc21,·,62.0,·,·,·
CC(=O)N1CCC(N(CCCOC(C)C)S(=O)(=O)c2ccc([N+](=O)[O-])cc2)CC1,–,–,–,53,–
O=C(NCc1cccnc1)c1ccc([N+](=O)[O-])cc1,–,–,–,–,–
CCN(CC)Cc1ccc(O)c2ncccc12,·,139,·,·,·
COC(=O)c1[nH]c2c(c1C)C(=O)CC(c1cc(OC)c(OC)c(OC)c1)C2 (centres undefined),–,–,–,52,–
COc1ccccc1OCC(=O)Nc1cc(C)nn1-c1nc2c(cnn2-c2cccc(C)c2C)c(=O)[nH]1,·,42.0,·,·,·
N#CC1=C(N)Oc2cc3ccccc3cc2C1c1cccnc1 (centres undefined),–,–,–,–,–
CN(C(=O)c1ccno1)c1nnc(-c2ccccn2)s1,–,42,–,·,–
SMILES,RecA intein inh,SSB-PriA inh,3CLpro inhibitor,VHR inh abs,CCHF vOTU inh
COc1ccccc1/C=C/c1ccc2cccc(O)c2n1,–,–,–,53,–
CCc1ccc(/C=C/C(=O)C2C(=O)c3ccccc3C2=O)cc1,33,–,–,–,–
O=C(Nc1nc(-c2ccccn2)cs1)c1ccc(Cl)c(S(=O)(=O)N2CCCCCC2)c1,·,–,·,·,·
O=C(NC[C@H]1CC(=O)N(Cc2ccccc2)C1)NC1CCCCC1,·,–,·,·,·
Cn1nc(N2CCCC(C(=O)Nc3c(-c4ccccc4)nc4ccccn34)C2)ccc1=O (centres undefined),·,–,·,·,·
Cc1cc(-n2nnc(C(=O)N3CCC(C(N)=O)CC3)c2C)ccc1F,·,–,·,·,·
COc1cccc(NCc2cc(=O)oc3cc(-c4ccccc4)c(O)cc23)c1,–,–,–,–,–
CCc1ccc(-c2cc3c(=O)n(Cc4nc(-c5ccc(OC)c(OC)c5)no4)ccn3n2)cc1,·,–,·,·,·
CCOC(=O)C(C#N)=CNc1ccccc1OC(F)(F)F,·,–,·,·,·
O=[N+]([O-])c1ccccc1NN=C1CC2CC=CC12 (centres undefined),·,71,·,·,·
O=C(Nc1nc(-c2nc3ccccc3s2)cs1)c1cc(Cl)sc1Cl,·,–,·,·,·
O=C(NC(Cc1ccccc1)c1ccc2c(c1)OCCCO2)c1ccccc1F (centres undefined),–,–,–,52,–
CCCN1CCCc2cc(CCNS(=O)(=O)c3cccc(Cl)c3)ccc21,·,64.0,·,·,·
O=C1OC(c2cccs2)=N/C1=C\c1ccc(-c2cccc(C(F)(F)F)c2)o1,·,–,·,·,·
COc1ccc(-c2cc(-c3ccccc3)nc(NN)n2)cc1OC,–,–,–,54,–
CS(=O)(=O)NCCOc1ccc2nnc(-c3ccc(F)cc3)n2n1,·,–,·,·,·
O=C(NCCCc1ccccc1)N1CCC(Oc2ncccn2)CC1,·,–,·,·,·
CO[C@@](C)(CNC(=O)Nc1ccccc1C(F)(F)F)c1ccccc1F,·,–,·,·,·
CC(=O)c1cccc(NC(=S)N2CCN(CCN3C(=O)c4cccc5cccc(c45)C3=O)CC2)c1,–,–,–,–,–
O=C(O)c1cccn2ccnc12,·,48,·,·,·
Nc1nonc1-n1nnc(C(=O)N/N=C/c2ccc(Br)cc2)c1CSC1=NCCS1,31.5,·,–,–,–
COC(=O)CSc1nc(N)c2c3c(sc2n1)C(c1ccccc1)SC(c1ccccc1)C3 (centres undefined),36,–,–,–,·
O=C(c1ccccc1)[C@@H]1[C@@H](C(=O)c2ccc(F)cc2)[C@@]2(C(=O)Nc3ccccc32)[C@H]2c3ccccc3C=CN12,31,–,–,–,84
O=C(Nc1nnc(SCc2ccc(F)cc2)s1)c1ccccc1Cl,·,–,·,·,·
O=[N+]([O-])c1ccccc1S(=O)(=O)N1CCc2ccccc21,·,39,·,·,·
SMILES,RecA intein inh,SSB-PriA inh,3CLpro inhibitor,VHR inh abs,CCHF vOTU inh
Cc1ccc(-c2ccc(=O)n(CCCC(=O)N3CCc4ccccc43)n2)cc1,·,–,·,·,·
NCc1nc(CC(N)=O)no1,·,–,·,·,·
CCCC1Oc2ccccc2C(=O)N(CC(=O)c2ccc(F)cc2)C1=O (centres undefined),·,54.0,·,·,·
COc1ccccc1Nc1nc(Nc2ccccc2)nc(N)c1[N+](=O)[O-],·,–,·,·,·
CCOc1ccccc1-c1nc(CSc2nc(-c3ccccc3)cc(=O)[nH]2)c(C)o1,·,–,·,·,·
CC(C)Sc1nc2c(c(=O)[nH]1)C(c1ccncc1)C1C(=O)CC(C)(C)CC1=N2 (centres undefined),·,–,·,·,·
CCCN1CCCc2cc(CCNS(=O)(=O)c3cc(C)c(C)cc3OC)ccc21,·,60.0,·,·,·
CCC(C(=O)Nc1ccc2[nH]ncc2c1)c1ccccc1 (centres undefined),–,–,–,57,–
COCCCNC(=O)c1ccc2c3c(onc13)-c1ccccc1C2=O,37,–,–,–,·
CSc1nccc(-c2nn(-c3ccc(C)cc3)ccc2=O)n1,–,77,–,–,–
COc1cc(OC)cc(C(=O)N2CCN(C(=O)c3cccs3)CC2)c1,–,–,–,58,–
Cc1cccc(S(=O)(=O)Nc2ccc(-c3ccc4nnc(-c5ccccn5)n4n3)cc2)c1,·,79,·,·,·
CC1CC(C)(C)N2C(=O)C(=C(C#N)C#N)c3cccc1c32 (centres undefined),–,–,–,–,–
CC(=O)Nc1ccc(NC(=O)CSc2ccc3nnc(-c4ccccn4)n3n2)cc1,–,39,–,–,–
O=C(NCCCn1ccnc1)C(=O)NCC1OCCN1S(=O)(=O)c1ccccc1 (centres undefined),–,42.7,–,–,–
O=C(C[n+]1ccccc1)NN=Cc1cc(Br)cc(Br)c1O,·,57,·,·,·
